# Measured values taken from PubChem BioAssay AID1851 (National Center for Advancing Translational Sciences (NCATS), 2009).
# Among all 16,000 compounds or so, about 2,600 (16%) were called active. Another 20% or so got no clear call; they are omitted. These entries were drawn from the full list. A number with no mark means an inactive call. Calls come from the whole dose curve; as a rule, active = well fitted curve in the direction sought with a large enough effect; inconclusive = small, poorly fitted or top-dose-only effect, or effect the other way; inactive = no such curve, though single readings can be large or run the other way.
# Target: Cytochrome P450 2D6 (Homo sapiens) (UniProt P10635)
# Test: Cytochrome panel assay with activity outcomes
# Conditions: recombinant CYP, pro-luciferin dealkylation, luminescence, p450-cyp2d6; series mostly up to 57.1 µM; activity, negative = inhibition: at the top concentration
# % is set by controls: 0 for no effect and ±100 for the full control effect.
# Cytochrome P450 2D6 (Homo sapiens), sequence (P10635 whole entry, looked up): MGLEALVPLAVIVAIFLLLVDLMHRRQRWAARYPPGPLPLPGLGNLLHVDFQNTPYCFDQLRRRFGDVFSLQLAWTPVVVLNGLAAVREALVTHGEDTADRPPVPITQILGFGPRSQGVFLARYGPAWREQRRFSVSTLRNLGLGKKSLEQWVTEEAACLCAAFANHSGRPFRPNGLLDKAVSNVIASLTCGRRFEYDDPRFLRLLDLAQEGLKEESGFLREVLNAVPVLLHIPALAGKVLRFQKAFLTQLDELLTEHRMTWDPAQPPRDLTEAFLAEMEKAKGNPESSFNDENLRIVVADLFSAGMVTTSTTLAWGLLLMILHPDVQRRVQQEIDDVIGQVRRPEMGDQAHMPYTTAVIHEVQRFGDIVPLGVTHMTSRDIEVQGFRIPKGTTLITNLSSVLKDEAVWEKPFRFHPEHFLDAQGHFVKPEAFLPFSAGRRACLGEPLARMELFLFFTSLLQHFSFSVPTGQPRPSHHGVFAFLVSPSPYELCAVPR
SMILES,"activity, negative = inhibition",AC50
CCn1c2ccccc2c2cc(/C=N/n3cn[nH]c3=S)ccc21,-7.55%,–
CC(C)C(O)(C#CCN1CCCC1)c1ccccc1 (configuration not stated),–,14.1 µM (active)
Cc1cccc(CNc2ncnc3ccc(-c4cccc(C#N)c4)cc23)c1,-17.4%,–
CCNc1ncc2ncc(=O)n(Cc3cccs3)c2n1,–,12.6 µM (active)
COc1ccc(-n2c(=O)cnc3cnc(N4CCNCC4)nc32)cc1,4.72%,–
COc1cccc(Cn2c(=O)c(-c3cn(C)c4ccccc34)nc3cncnc32)c1,0.612%,–
O=C(NCC1CCC(C(=O)O)CC1)OCc1ccccc1 (configuration not stated),-12.9%,–
COc1cc(C)ccc1OCCCOc1ccccc1Br,-13.8%,–
CC(C)=CCC/C(C)=C/CO/N=C1/C[C@@H](O)[C@@H](O)[C@@H]2[C@@H]3C(=O)N(Cc4ccccc4)C(=O)[C@H]3CC[C@H]12,-8.8% [at 11.4 µM],–
CCN(C(=S)Nc1ccccc1F)C1CCCCC1,-3.58%,–
C/C(=N\Nc1nnc(-c2ccccc2)c(-c2ccccc2)n1)c1cccc([N+](=O)[O-])c1,-29.2%,–
Cc1c(O)c(=O)n(-c2ccccc2)n1C,-4.44% [at 25.6 µM],–
Cc1noc(C)c1-c1cc(N2CCN(C)CC2)ncn1,-0.596%,–
Cc1ccc(Nc2nc(Cl)nc(N(C)C#N)n2)cc1,1.15%,–
O=S(=O)(O)c1ccc(N=Nc2ccc3c(S(=O)(=O)O)cccc3c2O)c2ccccc12,-18.7% [at 11.4 µM],–
COc1cccc(-c2nccc(NC3CCNCC3)n2)c1,-13.3%,–
COc1ccc(COC(=O)N/N=C2/C[C@@H](O)[C@@H](O)[C@@H]3[C@@H]4C(=O)N(C(C)(C)C)C(=O)[C@H]4CC[C@H]23)cc1,19.2% [at 11.4 µM],–
CC(C)(C)C(=O)NC(=S)NCCc1ccccc1,-7.67%,–
OCCN=c1cc(-c2ccccc2)oc2ccc(Cl)cc12,–,6.31 µM (active)
c1cncc(-c2ccc3ncnc(NC4CCNCC4)c3c2)c1,-8.56%,–
CC(C)(O)C#Cc1ccc(C(=O)NCc2cccs2)s1,–,22.4 µM (active)
Cc1ccc(C(=O)CSc2nc(C)cc(=O)[nH]2)cc1,-1.53%,–
CCCCCCCCCCCCCCCCCCOC[C@@H](COP(=O)([O-])OCC[N+](C)(C)C)OC,3.16%,–
CCN1C(=O)[C@H]2[C@H]3[C@H](O)[C@H](O)C/C(=N/O[C@@H]4O[C@H](COC(C)=O)[C@@H](OC(C)=O)[C@H](OC(C)=O)[C@H]4OC(C)=O)[C@@H]3CC[C@@H]2C1=O,–,3.98 µM (active)
C[C@@H]1O[C@@H](n2cc(F)c(=O)[nH]c2=O)[C@H](O)[C@@H]1O,2.47%,–
Cc1ccc(S(=O)(=O)Oc2cc(N)c3c(n2)CCC3)cc1,-20.4% [at 11.4 µM],–
S=C(CSc1ccccc1)Nc1cccc2ccccc12,-5.75% [at 11.4 µM],–
